KDM5B inhibitor – blocks human KDM5B histone demethylase activity; Potency, µM (doses to about 57.7 µM), usual class: inhibitors; Q9UGL1; hit rate 2.6% among 220,000; KDM5B demethylase, FDH-coupled NADH fluorescence (FDH is formaldehyde dehydrogenase); active means well fitted inhibition curve with a large enough effect; further: 0% is about no effect; nearly all actives have a fitted effect of over 70% in size
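Inhibition is measured as reduced NADH fluorescence generation from FDH coupling to formaldehyde release. Truncated KDM5BΔAP at 200 nM final acts on H3K4me3 peptide (12.5 µM in substrate mix) in pH 7.5 HEPES buffer with Tween-20, 30 min, room temperature.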
Active calls of the source: *; i = inactive. The full list was thinned out, with hits kept by preference. Potency means the concentration at half of the fitted maximal effect.

SMILES | KDM5B inhibitor
O=C(c1cc(-c2ccco2)[nH]n1)N1CCN(c2ccccn2)CC1 | i
COCCNc1ncccc1-c1noc([C@@H]2CCCN2C2CCOCC2)n1 | 40µM*
CN(C)c1ccc(NC(=O)c2cc3cc(F)ccc3[nH]2)cc1 | i
O=C1Nc2ccc(-c3ccc(Cl)cc3)cc2C(=O)N2CCN(C(=O)NC3CCCCC3)C[C@H]12 | i
CN(C(=O)c1ccc(C(=O)N(C)c2ccccc2)cc1)c1ccccc1 | i
COC(=O)[C@@H]1Cc2c([nH]c3ccccc23)C(C)N1C(=O)c1ccccc1 (stereo partly specified) | i
COCC(=O)Nc1ccc(-c2c(-c3cccc(OC)c3)nn(-c3ccccc3)c2OC(C)=O)cc1 | 28µM*
Cc1ccc(C)c(N2CCN(C(=O)Cn3cnc(S(=O)(=O)N4CCOCC4)c3)CC2)c1 | i
O=C(c1nc2c(o1)CCN(Cc1cccc(F)c1)CC2)N1CCOCC1 | i
Cc1cc(C)cc(NC(=O)Cn2c(N3CCOCC3)nc(C)cc2=O)c1 | i
COc1ccc(CN2CCOc3ccc(C(=O)NCc4ccccc4F)cc3C2)c(OC)c1 | i
COC(=O)[C@@H]1Cc2c([nH]c3ccccc23)[C@H]2C[C@@H](NCCN(C)C)C[C@@H](c3cccc(Cl)c3)N21 | i
Cc1noc([C@@H]2CN(C(=O)c3ccc4[nH]ccc4c3)C[C@H]2CO)n1 | i
CNC(=O)[C@H]1C[C@H](Oc2cccnc2)CN1S(=O)(=O)c1ccccc1C | i
CC(=O)Nc1cc(-c2ccc(=O)n(CC(=O)Nc3c(C)cc(C)cc3C)n2)ccc1C | i
Cc1ccc(NC(=O)c2ccccc2SCC(=O)NC2CC2)c(Cl)c1 | i
Cc1nc(-c2cccs2)c(CC(=O)NC(C)c2cccc3ccccc23)s1 (stereo unspecified) | i
CC(O)CNc1nc(-c2cccnc2)nc2ccccc12 (stereo unspecified) | i
COc1ccc2nc(C[C@@H]3C[C@@H](C(C)C)[C@H](CNC4CCCCC4)C=C3C)[nH]c2c1 | i
CCOC(=O)C1CCN([C@H]2CS(=O)(=O)C[C@@H]2S(=O)(=O)c2ccc(F)cc2)CC1 | i
O=C(O)CCCc1ccc(Cl)c(Cl)c1 | i
N#CC1(NC(=O)CSc2ccc3c(c2)OCCCO3)CCCC1 | i
CC1CCN(S(=O)(=O)c2ccc(NC(=O)c3cc(=O)c4cc(Cl)ccc4o3)cc2)CC1 | i
CN1CC(=O)N(C2CCCNCC2)Cc2c1ncnc2N1CCN(c2ccccn2)CC1 (stereo unspecified) | 79µM*
O=C(O)C1(Oc2ccc3ncccc3c2)CCN(Cc2ccncc2)CC1 | 16µM*
SMILES | KDM5B inhibitor
COC[C@@H]1CN(Cc2cn(C)nc2C)C[C@H]1c1ccncc1 | i
CN(C)C[C@@H]1CN(S(C)(=O)=O)C[C@H]1NC(=O)c1ccccc1 | i
CCCNC(=O)NCC1c2cc(OC)c(OC)cc2CCN1C(=O)NCC (stereo unspecified) | i
c1cc(-c2noc([C@@H]3CCCN3Cc3ncc[nH]3)n2)cc(N2CCOCC2)n1 | 32µM*
O=C(NC1CC1)c1cc(-c2ccccc2)nc2ccccc12 | i
COc1ccc(OCc2nnc(SCC(=O)N3CCc4ccccc4C3)n2C)cc1 | i
CC(C)(C)NC(=O)c1ccc(C(=O)NCC2CC2)cc1 | i
CN(c1ccccc1)S(=O)(=O)c1ccccc1C(=O)OCn1nnc2ccccc2c1=O | i
C#Cc1cccc(NCC(=O)N2CCCCCCC2)c1 | i
O=C1CCSc2ccc(C(=O)NO)cc2N1 | i
COCC(=O)N1CCCn2cc(-c3cccc(C#N)c3)nc21 | 25µM*
O=C(CCC1CCCC1)NCC(=O)N1CCCCCCNC(=O)CC1c1ccccc1 (stereo unspecified) | i
O=C(COC(=O)c1cc(=O)c2ccccc2o1)Nc1ccc(F)cc1 | i
COc1cccc(-c2ccc(C(=O)O)cc2)c1 | 112µM*
Cc1cccc(C(C)C)c1NC(=O)c1ccc2ccccc2n1 | i
N#Cc1nc(-c2ccc([N+](=O)[O-])cc2)oc1NCCc1ccccc1 | i
CC(=O)Nc1ccc(NC(=O)CNC(=O)c2ccc3nc(-n4cccc4)sc3c2)cc1 | i
CCCCc1cc(=O)oc2cc(OCC(=O)c3ccc(OC)cc3)ccc12 | i
COc1ccc(CC(=O)NCC(=O)N2CCN(c3ccccn3)CC2)cc1 | 32µM*
O=C(O)C[C@@H]1CCN(C(=O)NCc2ccccc2)C[C@@H]1CC1=NCCc2ccccc21 | i
CCCCn1c(=O)[nH]c(=O)c2c1nc(CCC(=O)Nc1ccc(C)cc1)n2CC(C)C | i
COc1ccccc1CNC(=O)COc1ccc2c(=O)c(Oc3ccccc3)c(C)oc2c1 | i
Cc1noc(C)c1COc1ccc(C(=O)N[C@@H]2CN(C(=O)Nc3cccc(C(F)(F)F)c3)CCC[C@H]2O)cc1 | i
NC(=O)c1ccc(S(=O)(=O)NCCc2ccc(-n3cccn3)cc2)cc1 | i
CN1CCC(Cn2ccc3c(N4CCOCC4)nc(-c4ccc5cn[nH]c5c4)cc32)CC1 | 35µM*
SMILES | KDM5B inhibitor
N#C/C(=C/c1ccccc1OCc1ccccc1)c1ccccc1F | i
CC(=O)c1ccc(NC(=O)c2ccc3ccn(C)c3c2)cc1 | i
Cc1ccc(-c2nnc3ccc(N4CCCC4)nn23)nc1 | i
N#Cc1nc(C2CC2)oc1N1CCN(CC2CCCCC2)CC1 | i
N#Cc1cccc(NC(=O)NCCNc2ccccn2)c1 | i
COc1cccc(C2Cn3nnc(-c4nc(-c5cccc(C)c5)no4)c3CO2)c1 (stereo unspecified) | i
CCOc1cc(-c2nn3c(-c4ccccc4C)nnc3s2)cc(OCC)c1OCC | i
Cc1ccc(CN(C)C(C)c2ccc(S(C)(=O)=O)cc2)cc1 (stereo unspecified) | i
O=C1c2c(nc(CNCc3cnccn3)n2Cc2ccccc2)NCCN1Cc1cccc(Cl)c1 | 25µM*
O=C(NC1CCN(c2cc(-c3cccs3)[nH]n2)C1)c1ccc(F)c(F)c1 (stereo unspecified) | 13µM*
Cc1ccccc1C(=O)/C=C/c1cc2ccccc2nc1N1CCOCC1 | i
COCCNC(=O)c1ccc(-c2ncc3cnc(-c4cccc(F)c4)cn23)cc1 | 35µM*
Cc1ccccc1CNC(=O)COC(=O)c1cc2ccccc2[nH]1 | i
CC1CCC/C(=C(\C#N)c2nc(-c3ccccc3)cs2)C1 (stereo unspecified) | i
CCCCN(CC)c1ccc(NS(=O)(=O)c2cccs2)cc1C(=O)O | i
COc1ccc(C(=O)N2CCc3cn(C)c4cccc(c34)C2)c(C)c1 | i
COc1ccccc1-c1ccnc(-c2nnc(C)n2CCN2CCOCC2)c1 | 40µM*
COCCN1C(=O)c2cccn2CC1CNC(=O)c1nccc2ccccc12 (stereo unspecified) | i
Nc1cccc(C(=O)NCC2CCN(Cc3cc(F)cc(F)c3)C2)c1 (stereo unspecified) | 28µM*
CSc1ccccc1OCc1cc(C(=O)NCCN2CCCCC2CO)no1 (stereo unspecified) | i
CC(NC/C=C/c1ccccc1)c1ccccc1 (stereo unspecified) | i
Cc1nc2scc(CC(=O)NCCC(C)C)n2c(=O)c1-c1cc(C)n(-c2ccc(F)cc2)n1 | 28µM*
Cc1noc(C2CC3(CCN(C(=O)CCC4CCCC4)CC3)CN2C)n1 (stereo unspecified) | i
COc1ccc(-c2ccc3ncc(Nc4ccccc4Cl)n3n2)cn1 | i
O=C(NCC(=O)N1CCCC1)C(=O)Nc1cccc2[nH]ccc12 | i
Cc1ccsc1-c1[nH]nc2ncc(-c3ccc(CO)cc3)nc12 | i
